# Source: PubChem BioAssay AID504339 (National Center for Advancing Translational Sciences (NCATS), 2011)
# Screen size: about 390,000 compounds; about 17,000 (4.4%) were called active. Where a call stands in place of a potency, no number is given. Roughly 8% stayed inconclusive and do not appear here. Calls come from the whole dose curve; as a rule, active = well fitted inhibition curve with a large enough effect; inconclusive = small, poorly fitted or top-dose-only effect; inactive = no such curve, though single readings can be large or run the other way. The sample as a whole holds a higher share of actives than the screen did.
# Biological target: Lysine-specific demethylase 4A (Homo sapiens) (UniProt O75164)
# Sequence (O75164 whole entry, looked up, the tested form may be a part): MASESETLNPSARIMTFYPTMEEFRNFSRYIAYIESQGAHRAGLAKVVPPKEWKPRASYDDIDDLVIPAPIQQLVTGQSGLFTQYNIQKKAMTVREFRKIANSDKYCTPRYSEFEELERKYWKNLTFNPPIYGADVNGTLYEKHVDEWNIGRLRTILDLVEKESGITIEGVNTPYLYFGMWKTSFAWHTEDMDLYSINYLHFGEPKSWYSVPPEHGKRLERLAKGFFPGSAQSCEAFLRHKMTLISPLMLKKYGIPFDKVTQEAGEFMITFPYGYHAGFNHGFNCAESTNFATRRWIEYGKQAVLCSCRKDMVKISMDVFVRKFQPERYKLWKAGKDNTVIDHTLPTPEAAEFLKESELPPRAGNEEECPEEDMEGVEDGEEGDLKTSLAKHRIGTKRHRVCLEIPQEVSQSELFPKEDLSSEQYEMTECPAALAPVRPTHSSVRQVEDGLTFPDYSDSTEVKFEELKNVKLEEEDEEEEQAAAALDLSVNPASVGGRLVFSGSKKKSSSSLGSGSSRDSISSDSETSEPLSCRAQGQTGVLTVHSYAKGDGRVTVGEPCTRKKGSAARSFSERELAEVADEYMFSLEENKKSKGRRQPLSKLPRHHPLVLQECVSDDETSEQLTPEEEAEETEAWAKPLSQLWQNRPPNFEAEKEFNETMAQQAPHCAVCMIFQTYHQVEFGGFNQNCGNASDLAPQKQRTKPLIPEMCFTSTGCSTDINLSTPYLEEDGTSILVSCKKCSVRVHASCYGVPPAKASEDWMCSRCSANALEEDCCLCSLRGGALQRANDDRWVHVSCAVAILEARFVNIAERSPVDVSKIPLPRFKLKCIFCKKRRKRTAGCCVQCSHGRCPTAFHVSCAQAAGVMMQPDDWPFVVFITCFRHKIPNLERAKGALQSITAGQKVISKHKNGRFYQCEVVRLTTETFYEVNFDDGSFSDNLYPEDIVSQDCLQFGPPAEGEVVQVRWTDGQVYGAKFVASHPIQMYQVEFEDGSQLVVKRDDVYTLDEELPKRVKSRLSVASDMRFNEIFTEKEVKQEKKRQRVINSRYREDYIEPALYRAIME
# Assay: qHTS Assay for Inhibitors of JMJD2A-Tudor Domain; note: nearly all actives have a fitted effect of over 50% in size
# Conditions: AlphaScreen JMJD2A-Tudor / H3K4me3 peptide binding; series mostly up to 114 µM
# Potency is the fitted concentration of half-maximal effect.
row,SMILES,Potency
1,COc1ccc(CC(=O)N[C@@H](CCSC)c2nc3ccccc3[nH]2)cc1,inactive
2,COc1ccc(/C=C2/C(=O)OCc3cc(OC)c(OC)cc32)c(OC)c1,inactive
3,Cc1c(-c2nsc(NC(=O)c3cccc(Cl)c3)n2)nnn1-c1ccccc1C(F)(F)F,inactive
4,CC(C)c1cc(N=O)cc(C(C)C)c1O,inactive
5,C[n+]1ccccc1C1CCCC/C1=N\Nc1ccc([N+](=O)[O-])cc1[N+](=O)[O-] (configuration not stated),inactive
6,COc1cc(Cl)c(S(=O)(=O)N2CCN(Cc3ccc4c(c3)OCO4)CC2)cc1Cl,inactive
7,COc1ccc2c(CNCCc3ccccc3C)c(C(=O)O)n(Cc3ccccc3C)c2c1,inactive
8,CCCC(=O)N1CCN(c2nc3c(OC)ccc(C)c3s2)CC1,inactive
9,CCOc1ccc(-c2cc3nc(C4CCN(C(=O)OC(C)(C)C)CC4)c(C(=O)Nc4ccc(C(=O)OC)cc4)cn3n2)cc1,inactive
10,O=C(Nc1nnc(-c2ccccc2F)s1)c1ccccc1F,inactive
11,O=[N+]([O-])c1ccccc1OCCCCN1CCCCC1,inactive
12,Cn1ccc(=Nc2ccc(NC(=O)c3ccc(N=c4ccn(C)c5ccc([N+](=O)[O-])cc45)cc3)cc2)cc1,56.2 µM (active)
13,OC(c1ccccc1)C(CN1CCOCC1)c1ccccc1 (configuration not stated),inactive
14,COc1ccc2c(c1OC)C(=O)N(c1ncn[nH]1)C2,39.8 µM (active)
15,Cc1ccc2nc(N3CCN(c4cccc(Cl)c4)CC3)c3nnnn3c2c1,inactive
16,N#C/C(=C\C1=C(N2CCOCC2)C(=C\c2ccccc2)/CC1)C(=O)Nc1ccccc1F,4.47 µM (active)
17,O=S(=O)(Nc1cc(Cl)ccc1N1CCOCC1)c1ccccc1Cl,inactive
18,CCOC(=O)C1CCC(CN(Cc2ccc(OC)cc2)S(=O)(=O)c2ccc(F)c(C(=O)Nc3cc(C)ccc3C)c2)CC1 (configuration not stated),inactive
19,Cc1ccc(Cl)cc1N1CCN(C(=O)CN2C(=O)COc3ccc(S(=O)(=O)N4CCOCC4)cc32)CC1,inactive
20,O=C(OCCN1CCOCC1)C1(c2ccccc2)CCCCC1,inactive
21,O=C(NCc1ccc2c(c1)CCN2C(=O)c1ccccc1)c1ccccc1,inactive
22,O=C(COc1ccc(Cl)cc1)Nc1ccccc1OCc1cc(=O)n2ccccc2n1,inactive
23,COc1ccc(NC(=O)[C@H](NC(=O)[C@@H]2Cc3ccccc3CN2)c2ccccc2)cc1,inactive

row,SMILES,Potency
1,Cc1ccc(NC(=O)CN2C(=O)C(c3ccc(F)cc3)=NC23CCCCCC3)c(C)c1,inactive
2,CCN(CC)c1ccc(NC(=O)CN2C(=O)c3cccnc3Oc3ccc(Cl)cc32)c(C)c1,inactive
3,COc1ccc(NS(=O)(=O)c2cc(NC(=O)/C=C/c3cc(OC)c(OC)c(OC)c3)ccc2N2CCCCC2)cc1,inactive
4,COc1cc(/C=C/C(=O)N2c3ccccc3Sc3ccc(C(F)(F)F)cc32)cc(OC)c1OC,inactive
5,Cc1ccc(NC(=O)COC(=O)CCc2nc3ccccc3n2-c2ccccc2)c(C)c1,inactive
6,CCOC(=O)C1Sc2[nH]c(=O)sc2C(c2ccc(Cl)cc2)C1C(=O)OCC (configuration not stated),50.1 µM (active)
7,Cc1ccc(Nc2nnc(-c3ccc(C)c(S(=O)(=O)N4CCCCC4)c3)c3ccccc23)cc1,inactive
8,CCCn1c2ccccc2c2cnn(CC(=O)N(CC)c3cc(C)ccc3C)c(=O)c21,inactive
9,c1ccc2c(C[n+]3csc4ccccc43)cccc2c1,17.8 µM (active)
10,Cc1ccc(S(=O)(=O)N2CCN(C(=O)N3CCOCC3)CC2)c(C)c1,inactive
11,COc1ccc(Cn2c(=O)[nH]c3cc(C(=O)N4CCN(C(=O)c5ccco5)CC4)ccc3c2=O)cc1,inactive
12,COC(=O)c1ccc(/C=N/OCC(=O)Nc2cc(F)ccc2F)cc1,inactive
13,C=Cc1ccc(Cn2c(C(=O)O)c(CNC3CCCC3)c3ccc(C)cc32)cc1,inactive
14,CCN(CC)CCNC(=O)CN1N=C(c2ccc(OC)cc2)CCC1=O,inactive
15,COc1ccc(-c2nnc(-c3ccc4ccccc4c3)o2)cc1,inactive
16,Cc1ccc(C2C=C(c3ccc(Cl)cc3)Nc3nc(NC(=O)CCC(=O)O)nn32)cc1 (configuration not stated),79.4 µM (active)
17,O=c1cc(CO)oc(C(Nc2cccc([N+](=O)[O-])c2)c2ccccn2)c1O (configuration not stated),50.1 µM (active)
18,COc1ccc(NC(=O)C2CCN(c3ccc(Sc4ccc(C)cc4)nn3)CC2)c(OC)c1,inactive
19,CC(=O)c1c(C)[nH]c(=S)c(C#N)c1-c1ccc(F)cc1,5.62 µM (active)
20,COc1ccc(CCNS(=O)(=O)c2cc(-c3cc(C)no3)ccc2C)cc1OC,inactive
21,COc1ccc2c(C)c(CCC(=O)NCc3ccc(OC)c(OC)c3)c(=O)oc2c1,inactive
22,COc1ccc(C2C(C(C)=O)=C(O)C(=O)N2c2nccs2)cc1 (configuration not stated),inactive
23,O=c1cc(COc2cccc(C(F)(F)F)c2)nc2sc3c(n12)CCCC3,inactive

row,SMILES,Potency
1,CC(=O)N1CCN(CC(=O)Nc2ccc(C)c(F)c2)CC1,17.8 µM (active)
2,COc1cccc(C(=O)NCC(=O)OCc2cc(=O)n3ccsc3n2)c1,inactive
3,Cc1ccc(S(=O)(=O)c2cn(Cc3ccccc3)c3cc(N4CCCC4)c(F)cc3c2=O)c(C)c1,inactive
4,COc1ccc(S(=O)(=O)Nc2ccccc2C(=O)N2CCCC2)cc1C,inactive
5,O=C(CN1c2ccccc2S(=O)(=O)c2ccccc21)Nc1cccc(C(F)(F)F)c1,inactive
6,CC(=O)c1ccc(NC(=O)C2CC(=O)Nc3nc4ccccc4n32)cc1 (configuration not stated),inactive
7,O=C(CCN1CCc2ccccc2C(O)(c2ccccc2)C1)c1ccc2c(c1)OCCO2 (configuration not stated),79.4 µM (active)
8,COc1ccc(Cc2nnc(NS(=O)(=O)Cc3ccccc3)s2)cc1,inactive
9,O=C(NC1=CC(=O)c2ccccc2C1=O)c1ccccc1,20 µM (active)
10,C=CCn1c(SCc2cccc(F)c2)nc2cc(C(=O)N3CCC(C(N)=O)CC3)ccc2c1=O,inactive
11,CCOC(=O)c1c(N)n(-c2cccc(C)c2C)c2nc3ccccc3nc12,inactive
12,O=S(=O)(NC1CC1)c1ccc2c3c(cccc13)CC2,17.8 µM (active)
13,Cc1cccc(C)c1-n1c(C)cc(/C=C2\C(=O)NN(c3ccccc3)C2=O)c1C,22.4 µM (active)
14,COc1ccc(Nc2cc(=O)oc3ccccc23)cc1,inactive
15,ON=C1/C(=N\O)CC2(C/C1=N/O)OCCO2,28.2 µM (active)
16,CC1(C)Cc2c(sc(NC(=O)C(=O)N3CCOCC3)c2C#N)CO1,14.1 µM (active)
17,COc1cccc(-c2n[nH]c3c2C(c2cccc(O)c2)N(C)C3=O)c1 (configuration not stated),inactive
18,CCC(Sc1nc2n[nH]c(C)c2c(=N)n1-c1ccccc1Cl)C(=O)N(CC)CC (configuration not stated),inactive
19,Cn1c(=O)n(C)c2cc(C(=O)Nc3ccc(Br)cc3)ccc21,inactive
20,O=C(CSc1nnc(CNC(=O)c2ccccc2)n1-c1ccc(F)cc1)Nc1ccccc1F,inactive
21,Cc1ccc(NC(=S)NCCc2ccc(Cl)cc2)c(C)c1,inactive
22,O=C(N/N=C\c1cccc(Br)c1)c1ccccc1-n1cccc1,inactive
23,COc1ccc(OC)c(Nc2nc(-c3ccc(O)c(O)c3)cs2)c1,10 µM (active)

row,SMILES,Potency
1,O=C(c1ccco1)N(Cc1nc2ccccc2c(=O)[nH]1)C1CCCC1,inactive
2,COc1ccc(OC)c(NC(=O)C2CCCN(S(=O)(=O)c3ccc4c(c3)CCCC(=O)N4)C2)c1 (configuration not stated),inactive
3,O=C(CN1CCCCCC1)NCCN1C(=O)S/C(=C\c2ccccc2Cl)C1=O,inactive
4,COc1ccc(C2=NC(c3ccncc3)=Nc3ccc(Br)cc3N2)cc1,44.7 µM (active)
5,COC(=O)c1ccc(NC(=O)CCc2c(C)nc3c(c(C)nn3-c3ccc(C)cc3)c2C)cc1,inactive
6,Cc1cc(C)cc(NC(=O)CCCc2nc(-c3ccccc3Cl)no2)c1,inactive
7,CC(=O)c1sc(N2C(=O)c3oc4ccccc4c(=O)c3C2c2ccc(C)cc2)nc1C (configuration not stated),inactive
8,COc1ccc(N2CCN(Cc3nc4c(c(=O)[nH]c(=O)n4C)n3Cc3ccc(Cl)cc3)CC2)cc1,inactive
9,CCc1c(C)sc(NC(=O)c2cccs2)c1C(N)=O,89.1 µM (active)
10,Cc1cccc(N2CCN(C3=C(c4ccccc4)C(=O)c4ccccc43)CC2)c1C,5.62 µM (active)
11,CCC(C(=O)Nc1cccc(-c2nc3cccnc3s2)c1C)c1ccccc1 (configuration not stated),inactive
12,O=C(CC1C(=O)N(c2ccccc2)C(=O)N1CCc1cccs1)Nc1ccc(F)cc1 (configuration not stated),inactive
13,Cc1ccc2[nH]cc(CCNC(=O)C3CCCCC3)c2c1,inactive
14,CCOc1ccc(N2C(=O)/C(=C/c3ccc(C)o3)N(C)C2=S)cc1,35.5 µM (active)
15,COc1ccccc1CCNC(=O)c1cccn1-c1nnc(N2CCCCC2)s1,inactive
16,CN1CCN(c2ccc(S(=O)(=O)N3CCOCC3)cc2NC(=O)CCc2ccccc2)CC1,inactive
17,CCn1cc(NC(=O)Nc2ccc(OC)c(OC)c2)c(C(N)=O)n1,inactive
18,COc1ccc(NC(=O)CCCc2nnc3n(CCC(C)C)c(=O)c4sccc4n23)c(OC)c1,inactive
19,CCCCN(C)CCC(=O)Nc1ccc(Cl)cc1,inactive
20,CC(CCCc1ccccc1)NC(=O)c1nn(-c2ccc(Cl)cc2)nc1CO (configuration not stated),inactive
21,O=C(Cn1ncn2nc(-c3cccs3)cc2c1=O)NCc1cccc(Br)c1,inactive
22,CC(C)n1c(-c2ccncc2)n[nH]c1=S,22.4 µM (active)
23,N=c1c2c3c(sc2ncn1CCCN1CCOCC1)CCCCC3,inactive
